Measured values: PubChem BioAssay
Calls of active or inactive are those of the source. Unless noted, the rule behind the calls is not given here.

Key:
[1] = resazurin metabolic signal in HepG2 cells – cell-based, resazurin fluorescence, 24 h, PK04 Diversity Set, profiling panel (AID 1172); conditions: HepG2 viability, higher = more signal
[2] = budding yeast growth changes without added modifier – OD600, strain BY4716, 24 h, basal condition, primary screen (AID 1173); conditions: S. cerevisiae BY4716 growth, OD600, 24 h; higher = more signal, called active from +8 up or from −8 down
[3] = viability profiling in MM1S myeloma cells – cell-based, resazurin fluorescence, basal, 24 h, PK04 Diversity Set, profiling panel (AID 1174); conditions: higher = more signal, called active from +8 up or from −8 down;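 note: MM1S multiple myeloma cell line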
[4] = target: Dihydroorotate dehydrogenase (quinone), mitochondrial (Plasmodium falciparum (isolate 3D7)) (UniProt Q08210); experiment: inhibition of P. falciparum DHODH – biochemical, C-terminal His tag, absorbance 600 nm, primary screen (AID 1175); conditions: PfDHODH enzyme, DCIP absorbance 600 nm; higher = more signal, called active from +8 up or from −8 down;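 note: recombinant parasite enzyme with a five histidine tag at its C terminus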
Chain of Dihydroorotate dehydrogenase (quinone), mitochondrial (Plasmodium falciparum (isolate 3D7)) (Q08210 whole entry, looked up): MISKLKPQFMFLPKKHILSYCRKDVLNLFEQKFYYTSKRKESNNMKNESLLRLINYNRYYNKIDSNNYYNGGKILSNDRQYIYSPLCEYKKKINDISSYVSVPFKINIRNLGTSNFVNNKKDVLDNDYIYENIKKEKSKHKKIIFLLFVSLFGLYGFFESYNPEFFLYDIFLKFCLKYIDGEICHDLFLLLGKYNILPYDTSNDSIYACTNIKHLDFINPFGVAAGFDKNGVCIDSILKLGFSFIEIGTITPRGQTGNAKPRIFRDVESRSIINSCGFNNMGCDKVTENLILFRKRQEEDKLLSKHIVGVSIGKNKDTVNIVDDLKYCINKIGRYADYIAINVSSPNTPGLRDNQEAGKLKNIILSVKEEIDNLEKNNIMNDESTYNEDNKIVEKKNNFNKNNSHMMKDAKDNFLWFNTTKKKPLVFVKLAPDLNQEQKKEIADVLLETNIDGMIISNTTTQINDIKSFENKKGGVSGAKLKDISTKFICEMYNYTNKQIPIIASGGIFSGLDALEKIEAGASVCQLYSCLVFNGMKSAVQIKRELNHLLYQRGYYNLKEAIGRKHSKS

[5] = inhibition of PAO1 biofilm formation – strain PAO1, LB-PBS medium, absorbance 600 nm, primary screen (AID 1176); conditions: P. aeruginosa PAO1 growth/biofilm, A600, 12 h; higher = more signal
[6] = growth modulation of vineyard yeast isolate – strain RM11-1a, OD600, basal, 24 h, primary screen (AID 1177);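 note: cultures grown under basal conditions with no added stressor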; conditions: S. cerevisiae RM11-1a growth, OD600, 24 h; higher = more signal, called active from +8 up or from −8 down
[7] = growth of efflux-deficient E. coli DRC39 – strain DRC39, OD650, 24 h, E. coli filamentation inducers, primary screen (AID 1178);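 note: growth measured as culture turbidity by optical density at 650 nm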; conditions: E. coli DRC39 acrAB, higher = more signal, called active from +8 up or from −8 down
[8] = growth of efflux-deficient E. coli DRC39 – strain DRC39, OD650, 48 h, E. coli filamentation inducers, primary screen (AID 1179);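 note: screen aims at cell division blockers that make cells filament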; conditions: E. coli DRC39 delta-acrAB growth, higher = more signal, called active from +8 up or from −8 down
[9] = viability profiling in RPMI8226 myeloma cells – cell-based, resazurin fluorescence, basal, 24 h, PK04 Diversity Set, profiling panel (AID 1180); conditions: higher = more signal;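 note: RPMI8826 multiple myeloma cell line at 5000 cells per well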
[10] = target: E3 ubiquitin-protein ligase XIAP (Homo sapiens) (UniProt P98170); experiment: small molecules binding XIAP protein – biophysical, small-molecule microarray, fluorescence 635 nm, primary screen (AID 1181); conditions: higher = more signal;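 note: score merges 667 nm emission and signal to noise over triplicate slides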
Chain of E3 ubiquitin-protein ligase XIAP (Homo sapiens) (P98170 whole entry, looked up, the tested form may be a part): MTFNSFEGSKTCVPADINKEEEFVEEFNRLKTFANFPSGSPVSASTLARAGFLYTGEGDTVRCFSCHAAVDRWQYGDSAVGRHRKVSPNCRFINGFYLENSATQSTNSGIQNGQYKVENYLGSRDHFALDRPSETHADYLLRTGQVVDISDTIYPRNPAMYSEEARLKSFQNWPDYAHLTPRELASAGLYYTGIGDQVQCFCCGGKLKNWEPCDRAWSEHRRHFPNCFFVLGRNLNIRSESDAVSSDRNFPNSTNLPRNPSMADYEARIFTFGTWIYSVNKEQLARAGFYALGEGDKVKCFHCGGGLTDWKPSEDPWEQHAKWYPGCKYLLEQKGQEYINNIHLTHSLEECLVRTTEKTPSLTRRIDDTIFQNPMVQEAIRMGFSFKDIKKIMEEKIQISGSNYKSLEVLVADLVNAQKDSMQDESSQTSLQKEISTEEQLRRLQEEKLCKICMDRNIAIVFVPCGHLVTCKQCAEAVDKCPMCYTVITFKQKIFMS

[11] = system: XIP peptide (Xip251-270) binding; experiment: XIP fragment 251-270 binding compounds – biochemical, small-molecule microarray, fluorescence 635/667 nm, 0.1 µg/mL protein, primary screen (AID 1182); conditions: fluorescent protein binding, 635 nm, higher = more signal, called active from +8 up or from −8 down
XIP peptide (Xip251-270) = experiment: compounds binding XIP fragment 251-270 – biochemical, small-molecule microarray, fluorescence 635/667 nm, 0.5 µg/mL protein, primary screen (AID 1183); conditions: fluorescence 635 nm, higher = more signal
[12] = blood-stage malaria parasite viability loss – strain 3D7, DAPI fluorescence, 100 nL, primary screen (AID 1184);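 note: parasites grown inside human red blood cells in medium with human serum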; conditions: P. falciparum 3D7 growth, 3 d, higher = more signal
[13] = target: Homeobox protein Hox-A13 (Mus musculus) (UniProt Q62424); experiment: disruptors of Hoxa13 oligonucleotide interaction – biochemical, fluorescence polarization, labeled oligonucleotide, primary screen (AID 1185); conditions: Hoxa13:DNA binding, 15 min, higher = more signal, called active from +8 up or from −8 down
Chain of Homeobox protein Hox-A13 (Mus musculus) (Q62424 whole entry, looked up): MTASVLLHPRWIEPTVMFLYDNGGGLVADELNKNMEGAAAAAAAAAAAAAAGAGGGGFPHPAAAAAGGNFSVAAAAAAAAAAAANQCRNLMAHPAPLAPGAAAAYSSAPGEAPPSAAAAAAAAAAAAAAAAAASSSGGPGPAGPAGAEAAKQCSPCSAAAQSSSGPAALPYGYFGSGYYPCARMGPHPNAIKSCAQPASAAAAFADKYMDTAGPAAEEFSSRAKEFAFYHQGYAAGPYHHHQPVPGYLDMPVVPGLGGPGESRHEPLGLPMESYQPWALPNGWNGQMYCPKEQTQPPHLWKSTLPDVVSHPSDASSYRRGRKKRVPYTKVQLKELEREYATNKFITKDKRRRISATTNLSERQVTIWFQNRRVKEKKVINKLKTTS

[14] = blockers of DNA damage checkpoint Chk1 activation – imaging, HeLa, hydroxyurea, phospho-Chk1 antibody, percent positive cells, primary screen (AID 1186); conditions: hydroxyurea-induced phospho-Chk1 immunofluorescence imaging, higher = more signal
[15] = blockers of DNA damage checkpoint Chk1 activation – imaging, HeLa, hydroxyurea, phospho-Chk1 nuclear intensity, primary screen (AID 1187); conditions: hydroxyurea-induced phospho-Chk1 immunofluorescence imaging, higher = more signal

SMILES: CN1C(=O)C2C=CC(C(O)c3ccc(F)cc3)N(Nc3ccccc3)C2C1=O (stereo unspecified)
- z-score [1]: -1.05
- z-score [2]: 0.544 (inactive)
- z-score [3]: -1.24 (inactive)
- composite z-score [4]: 0.869 (inactive)
- z-score [5]: 0.944 (inactive)
- z-score [6]: 1.38 (inactive)
- z-score [7]: -1.03 (inactive)
- z-score [8]: -0.894 (inactive)
- z-score [9]: -1.58
- composite z-score [10]: 0.0761
- composite z-score [11]: 0.477 (inactive)
- composite z-score (XIP peptide (Xip251-270)): 0.466
- z-score [12]: -0.102
- z-score [13]: -2.9 (inactive)
- z-score [14]: 0.264 (inactive)
- z-score [15]: -0.232 (inactive)

SMILES: COCCOC(=O)N1C(=O)[C@@]2(c3cc(C#Cc4ccc(OC)cc4)ccc31)[C@H](c1ccccc1OCCO)N1[C@H](c3ccccc3)[C@H](c3ccccc3)OC(=O)[C@H]1[C@@H]2C(=O)N1CCCCCCC1
- z-score [1]: 0.457
- z-score [2]: 1.29 (inactive)
- z-score [3]: 0.0229 (inactive)
- composite z-score [4]: -1.26 (inactive)
- z-score [5]: 3.49 (inactive)
- z-score [6]: 1.84 (inactive)
- z-score [7]: -0.398 (inactive)
- z-score [8]: 0.118 (inactive)
- z-score [9]: 0.504
- composite z-score [10]: 0.223
- composite z-score [11]: 1.93 (inactive)
- composite z-score (XIP peptide (Xip251-270)): 0.319
- z-score [12]: -2.02
- z-score [13]: 4.73 (inactive)
- z-score [14]: -0.434 (inactive)
- z-score [15]: -0.648 (inactive)

SMILES: CCCNC(=O)[C@@]1(c2ccc([N+](=O)[O-])cc2)CC(=O)N(C2CCCCC2)[C@@H]1c1ccc(CO)cc1
- z-score [1]: -0.347
- z-score [2]: 0.262 (inactive)
- z-score [3]: 0.411 (inactive)
- composite z-score [4]: 0.666 (inactive)
- z-score [5]: 0.304 (inactive)
- z-score [6]: 1.83 (inactive)
- z-score [7]: 0.117 (inactive)
- z-score [8]: -0.194 (inactive)
- z-score [9]: 0.543
- composite z-score [10]: -0.173
- composite z-score [11]: 2.45 (inactive)
- composite z-score (XIP peptide (Xip251-270)): 0.73
- z-score [12]: -0.47
- z-score [13]: -3.27 (inactive)
- z-score [14]: 0.0926 (inactive)
- z-score [15]: 0.213 (inactive)

SMILES: C=C(C)[C@@H]1CC=C(C(O)C2C=CC3C(=O)N(c4ccccc4)C(=O)C3N2Nc2ccccc2F)CC1 (stereo partly specified)
- z-score [1]: -0.91
- z-score [2]: 0.966 (inactive)
- z-score [3]: -0.773 (inactive)
- composite z-score [4]: 1.63 (inactive)
- z-score [5]: 1.51 (inactive)
- z-score [6]: 2.01 (inactive)
- z-score [7]: -0.96 (inactive)
- z-score [8]: -0.829 (inactive)
- z-score [9]: -1.09
- composite z-score [10]: 0.0806
- composite z-score [11]: 0.301 (inactive)
- composite z-score (XIP peptide (Xip251-270)): 0.656
- z-score [12]: -0.282
- z-score [13]: -1.52 (inactive)
- z-score [14]: 0.749 (inactive)
- z-score [15]: 0.372 (inactive)

SMILES: O=C1O[C@@H](c2ccccc2)[C@@H](c2ccccc2)N2[C@@H](c3ccc(O)cc3)[C@]3(C(=O)Nc4ccc(C#CC5=CCCCC5)cc43)[C@@H](C(=O)NC[C@H](O)c3ccccc3)[C@H]12
- z-score [1]: -0.705
- z-score [2]: -0.593 (inactive)
- z-score [3]: -3.09 (inactive)
- composite z-score [4]: -0.609 (inactive)
- z-score [5]: 1.6 (inactive)
- z-score [6]: 2.43 (inactive)
- z-score [7]: 0.0087 (inactive)
- z-score [8]: 0.939 (inactive)
- z-score [9]: -6.69
- composite z-score [10]: -0.0397
- composite z-score [11]: 0.662 (inactive)
- composite z-score (XIP peptide (Xip251-270)): 0.772
- z-score [12]: -0.369
- z-score [13]: 0.986 (inactive)
- z-score [14]: -0.384 (inactive)
- z-score [15]: -0.016 (inactive)

SMILES: COC(=O)CCCCCCC(=O)Nc1ccc(NC(=O)CCCC[P+](c2ccccc2)(c2ccccc2)c2ccccc2)cc1
- z-score [1]: 1.45
- z-score [2]: -1.95 (inactive)
- z-score [3]: 0.687 (inactive)
- composite z-score [4]: -1.77 (inactive)
- z-score [5]: -1.01 (inactive)
- z-score [6]: 1.68 (inactive)
- z-score [7]: -17.1 (active)
- z-score [8]: -5.78 (inactive)
- z-score [9]: 0.347
- composite z-score [10]: -0.127
- composite z-score [11]: -0.369 (inactive)
- composite z-score (XIP peptide (Xip251-270)): 0.102
- z-score [12]: -1.46
- z-score [13]: -1.31 (inactive)
- z-score [14]: -0.917 (inactive)
- z-score [15]: -1.21 (inactive)

SMILES: C=C[C@@H](OC)[C@H](OC(=O)Nc1ccc(SC)cc1)c1ccc(O)c(F)c1
- z-score [1]: -0.626
- z-score [2]: -2.65 (inactive)
- z-score [3]: -0.807 (inactive)
- composite z-score [4]: 0.592 (inactive)
- z-score [5]: 1.22 (inactive)
- z-score [6]: 1.95 (inactive)
- z-score [7]: -0.881 (inactive)
- z-score [8]: -1.19 (inactive)
- z-score [9]: -0.649
- composite z-score [10]: -0.117
- composite z-score [11]: 0.313 (inactive)
- composite z-score (XIP peptide (Xip251-270)): 0.0562
- z-score [12]: -0.386
- z-score [13]: -4.2 (inactive)
- z-score [14]: -0.337 (inactive)
- z-score [15]: -0.23 (inactive)

SMILES: CCOC(=O)C1=CC[C@@H](c2cccc(Cl)c2)N(S(=O)(=O)c2ccc(C)cc2)C1
- z-score [1]: -0.36
- z-score [2]: 0.255 (inactive)
- z-score [3]: -0.347 (inactive)
- composite z-score [4]: -1.54 (inactive)
- z-score [5]: -0.405 (inactive)
- z-score [6]: -0.188 (inactive)
- z-score [7]: 0.242 (inactive)
- z-score [8]: 1.2 (inactive)
- z-score [9]: -0.277
- composite z-score [10]: -0.149
- composite z-score [11]: 1.46 (inactive)
- composite z-score (XIP peptide (Xip251-270)): 0.662
- z-score [12]: -0.639
- z-score [13]: -1.21 (inactive)
- z-score [14]: -0.566 (inactive)
- z-score [15]: -0.272 (inactive)

SMILES: C=CCNC(=O)[C@H]1[C@@H]2C(=O)O[C@@H](c3ccccc3)[C@@H](c3ccccc3)N2[C@@H](c2ccc(O)cc2)[C@]12C(=O)Nc1ccc(C#CC3(O)CCCCCC3)cc12
- z-score [1]: 0.435
- z-score [2]: -0.989 (inactive)
- z-score [3]: -0.514 (inactive)
- composite z-score [4]: 0.19 (inactive)
- z-score [5]: 1.45 (inactive)
- z-score [6]: -0.596 (inactive)
- z-score [7]: 0.186 (inactive)
- z-score [8]: -0.11 (inactive)
- z-score [9]: -0.458
- composite z-score [10]: -0.0622
- composite z-score [11]: 0.692 (inactive)
- composite z-score (XIP peptide (Xip251-270)): 0.466
- z-score [12]: -0.372
- z-score [13]: -3.96 (inactive)
- z-score [14]: -0.165 (inactive)
- z-score [15]: -0.244 (inactive)

SMILES: O=C1O[C@H](c2ccccc2)[C@H](c2ccccc2)N2[C@H]1[C@@H](C(=O)Nc1nc3ccccc3s1)[C@]1(C(=O)Nc3ccc(C#CCCO)cc31)[C@H]2c1ccc(O)cc1
- z-score [1]: 0.506
- z-score [2]: 0.14 (inactive)
- z-score [3]: 0.157 (inactive)
- composite z-score [4]: -0.253 (inactive)
- z-score [5]: 1.04 (inactive)
- z-score [6]: 0.604 (inactive)
- z-score [7]: 0.266 (inactive)
- z-score [8]: 0.145 (inactive)
- z-score [9]: -2.4
- composite z-score [10]: 1.01
- composite z-score [11]: 0.25 (inactive)
- composite z-score (XIP peptide (Xip251-270)): 0.625
- z-score [12]: 0.902
- z-score [13]: -1.02 (inactive)
- z-score [14]: -0.334 (inactive)
- z-score [15]: -0.376 (inactive)

SMILES: CC(C)(C)N1CC=CC23O[C@@H]4C=CCOC(=O)[C@@H]4[C@H]2C(=O)N(CCCCCCO)[C@@H]3C1=O (stereo partly specified)
- z-score [1]: -0.303
- z-score [2]: -0.093 (inactive)
- z-score [3]: 0.448 (inactive)
- composite z-score [4]: -0.817 (inactive)
- z-score [5]: -0.608 (inactive)
- z-score [6]: -0.957 (inactive)
- z-score [7]: 0.226 (inactive)
- z-score [8]: 0.254 (inactive)
- z-score [9]: 0.29
- composite z-score [10]: 0.0385
- composite z-score [11]: -0.196 (inactive)
- composite z-score (XIP peptide (Xip251-270)): 0.448
- z-score [12]: -0.429
- z-score [13]: -4.45 (inactive)
- z-score [14]: -0.156 (inactive)
- z-score [15]: -0.43 (inactive)
